Data published in PubChem BioAssay (Tox21).
Results filed as inconclusive are left out. Values without a mark were called inactive. The call rests on the fitted dose curve.

Assay: p53 small molecule agonists, cell-based qHTS assay with rat liver microsomes (AID 1963578)
Details: HCT-116 p53RE-bla, beta-lactamase ratio, 16 h; series mostly up to 66 µM; activation: at the top concentration
Source text: U.S. Tox21 Program National Center for Advancing Translational Sciences [NCATS] Division of Preclinical Innovation [DPI] U.S. Environmental Protection Agency [EPA] National Institutes of Environmental Health Sciences [NIEHS] National Toxicology Program [NTP] U.S. Food and Drug Administration [FDA] Tox21 Assay Overview: p53, a tumor suppressor protein, is activated following cellular insult, including DNA damage and other cellular stresses. The activation of p53 regulates cell fate by inducing DNA repair, cell cycle arrest, apoptosis, or cellular senescence. The activation of p53, therefore, is a good indicator of DNA damage and other cellular stresses. […] The activation of the reporter gene under culture conditions can be detected by fluorescence intensity. This cell line was used to screen the Tox21 10K compound library in the condition of presence of rat liver microsomes and to identify agonists that activate the p53 signaling pathway after in vitro metabolic activation (Ooka et al., Archive of Toxicology 96:1975-1987, 2022).
Tox21 Assay Protocol Summary: The p53RE-bla cells were dispensed at 4,000cells/3ul/well in 1536-well black-clear bottom plates. After the assay plates were incubated at 37 C, 5% CO2 incubator for 5 hours, 23 nL of compounds dissolved in DMSO, positive controls or DMSO only was transferred to the assay plate. Following compound addition, 3 uL of rat liver microsomes (Molecular Toxicology, Boone, NC) at final concentration of 0.5 mg/mL and 1uL of Beta-Nicotinamide adenine dinucleotide 2-phosphate (NADPH) at final concentration of 0.5 mg/mL were transferred to the assay plate. The plates were incubated at 37 C for 16 hours. 1 uL of LiveBLAzer detection mixture was added to each well and the plates were incubated at room temperature in the dark for 2 h.
On the % scale 0 is the no-effect control and ±100 the full control effect.

Structure (SMILES) | activation
O=[N+]([O-])c1cc(C2CCCCC2)c(O)c([N+](=O)[O-])c1 | -0.304%
CC(C)c1ccc2c(c1)CC[C@H]1[C@](C)(CN)CCC[C@]21C | 0.03%
CNCCCC1c2ccccc2C=Cc2ccccc21 | -0.26% [at 30.3 µM]
O=C(O)COc1ccc2ccccc2c1 | -0.049%
Oc1c(Cl)cc(Cl)c2cccnc12 | -0.88% [at 30.3 µM]
Cc1cc2c(C(C)C)c(O)c(O)c(C=O)c2c(O)c1-c1c(C)cc2c(C(C)C)c(O)c(O)c(C=O)c2c1O | -9.84% [at 30.3 µM]
C=CCOCC(O)CCl (stereo not given) | -1.13%
NC(=O)Cn1c(=O)cc(CCN2CCN(c3nccc4sccc34)CC2)c2ccc(F)cc21 | -4.15%
CN(C)C(=O)NC1(c2ccccc2)CCN(CCC[C@]2(c3ccc(Cl)c(Cl)c3)CCCN(C(=O)c3ccccc3)C2)CC1 | 0.0763% [at 13.6 µM]
CCCCCCCCCCCCCCCCCC[N+](C)(C)Cc1ccccc1 | -3.9%
CCCC(=O)OC | -1.73%
CC(Oc1c(Cl)cccc1Cl)C1=NCCN1 (stereo not given) | 0.0793% [at 30.3 µM]
O=C1CCC/C=C\CCCCCCCCCC1 | -0.0753%
CCC(=O)/C=C/c1ccc(OC)cc1 | 1.67%
O=S(=O)(O)c1cc(S(=O)(=O)O)c2ccc3c(S(=O)(=O)O)cc(S(=O)(=O)O)c4ccc1c2c43 | -1.38% [at 13.6 µM]
CC(=O)Oc1ccc([N+](=O)[O-])cc1CCl | -5.73%
CC(C)(C)c1ccc(OC(=O)c2ccccc2O)cc1 | -0.0845%
Cc1cc(O)c(Cl)c(C)c1Cl | 0.834%
CS(C)=O | -0.839%
CCCCCCCCCCCCCCCCN | 0.379% [at 30.3 µM]

Structure (SMILES) | activation
O=C(Oc1ccccc1)c1ccc2ccccc2c1O | -6.12%
CCCCCC=CCC=CCCCCCCCC(=O)OCC | -0.201% [at 30.3 µM]
CCCCN | 0.68% [at 30.3 µM]
S=c1[nH]c2ccccc2s1 | 4.26%
N#C/C(=C1/SC[C@@H](c2ccc(Cl)cc2Cl)S1)n1ccnc1 | 0.0969% [at 30.3 µM]
C=C[Si](OCC)(OCC)OCC | -2.23%
Nc1ccc(N)c2ccccc12 | -1.23%
CC(=O)OC(C)OC(=O)C(C)c1ccc(-c2ccccc2)c(F)c1 (stereo not given) | -2% [at 30.3 µM]
CN(C)CCN(Cc1ccccc1)c1ccccn1 | 0.36% [at 30.3 µM]
C[C@H](CCC(=O)O)[C@H]1CC[C@H]2[C@@H]3CC[C@@H]4C[C@H](O)CC[C@]4(C)[C@H]3C[C@H](O)[C@]12C | -7.93%
Cc1ccc(C(=O)C(C)CN2CCCCC2)cc1 (stereo not given) | 0.458% [at 30.3 µM]
CC1(C)[C@@H](O)CC[C@]2(C)[C@H]3C(=O)C=C4[C@@H]5C[C@@](C)(C(=O)O)CC[C@]5(C)CC[C@@]4(C)[C@]3(C)CC[C@@H]12 | -6.39%
O=C1c2ccccc2C(=O)c2c(O)c(O)cc(O)c21 | -4.04%
c1cnc(N2CCN(Cc3ccc4c(c3)OCO4)CC2)nc1 | -0.388% [at 30.3 µM]
CCC(C)O (stereo not given) | -0.231%
CCCC(=O)OCC | -1.65%
CC(NCCC(c1ccccc1)c1ccccc1)c1ccccc1 (stereo not given) | 0.0876% [at 30.3 µM]
Cc1ccc([N+](=O)[O-])c(N)c1 | -6.65%
Nc1nnc(-c2ccc([N+](=O)[O-])o2)o1 | -1.76%
CC(C)(C)c1ccc(C(=O)CCCN2CCC(OC(c3ccccc3)c3ccccc3)CC2)cc1 | -1.21% [at 30.3 µM]
